According to PubChem BioAssay:
Calls of active or inactive are those of the source.

Columns and labels:
[1] = E. coli DRC41 culture turbidity changes, primary screen, E. coli filamentation inducer project, strain DRC41, OD650, 48 h (AID 1152);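 note: E. coli MC1000 strain DRC41 lacking acrAB efflux pump and sulA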; settings: E. coli DRC41 (acrAB sulA), higher = more signal, called active from +8 up or from −8 down
[2] = small-molecule binders of probe aLefty1, primary screen, biochemical, small-molecule microarray, 635/667 nm fluorescence (AID 1153); settings: higher = more signal;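 note: score merges spot fluorescence with signal-to-noise ratio from the scanned slide images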
[3] = PSAC antagonists in infected red cells, primary screen, cell-based, P. falciparum Indochina, OD700, 1 h (AID 1154); settings: P. falciparum Indochina infected RBC osmotic lysis, higher = more signal, called active from +8 up or from −8 down
[4] = PSAC antagonists in infected red cells, primary screen, cell-based, P. falciparum Indochina, OD700, 2 h (AID 1155);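 note: lysis reports solute entry through the parasite surface anion channel PSAC; channel blockers reduce lysis of infected cells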; settings: P. falciparum Indochina infected erythrocytes, osmotic lysis OD700; higher = more signal, called active from +8 up or from −8 down
[5] = osmotic lysis modulators in infected erythrocytes, primary screen, PSAC antagonist project, cell-based, P. falciparum Indochina, OD700, 3 h (AID 1156); settings: higher = more signal, called active from +8 up or from −8 down
[6] = PSAC antagonists in infected red cells, primary screen, cell-based, P. falciparum Indochina, OD700, 18 h (AID 1157); settings: P. falciparum Indochina infected erythrocytes, osmotic lysis OD700, 18 h; higher = more signal, called active from +8 up or from −8 down
[7] = modulators of S6 phosphorylation in cells, primary screen, cell-based, A549, cytoblot, luminescence, serum-stimulated (AID 1158); settings: A549 phospho-S6 cytoblot, 5 h, higher = more signal;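 note: serum-stimulated A549 lung adenocarcinoma cells; signal is phosphorylated S6 detected by cytoblot immunostaining with HRP secondary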
[8] = target: NADPH oxidase 2 (Homo sapiens) (UniProt P04839); experiment: NOX2-dependent H2O2 signal modulators, primary screen, NOX inhibitor project, cell-based, HEK293-NOX2, PMA-stimulated, Amplex Red fluorescence (AID 1159); settings: 45 min, higher = more signal, called active from +8 up or from −8 down; note: test concentration not given here
[9] = target: NADPH oxidase 4 (Homo sapiens) (UniProt Q9NPH5); experiment: NOX4-dependent H2O2 signal modulators, primary screen, NOX inhibitor project, cell-based, HEK293-NOX4, tetracycline-induced, Amplex Red fluorescence (AID 1160); settings: 45 min, higher = more signal, called active from +8 up or from −8 down
[10] = target: NADPH oxidase 5 (Homo sapiens) (UniProt Q96PH1); experiment: NOX5-dependent H2O2 signal modulators, primary screen, NOX inhibitor project, cell-based, HEK293-NOX5, Amplex Red fluorescence (AID 1161); settings: HEK293-NOX5, ionomycin, 45 min, higher = more signal
[11] = A549 cell viability effects, profiling panel, calcein-AM fluorescence, 48 h, basal (AID 1162); settings: higher = more signal; note: test concentration not given here
[12] = adipocyte viability effects, profiling panel, cell-based, 3T3-L1 adipocytes, calcein-AM fluorescence, 48 h, basal (AID 1163); settings: 3T3-L1 adipocytes viability, higher = more signal; note: test concentration not given here
[13] = HepG2 cell viability effects, profiling panel, calcein-AM fluorescence, 48 h, basal (AID 1164); settings: higher = more signal; note: test concentration not given here
[14] = MM1S cell viability effects, profiling panel, calcein-AM fluorescence, 48 h, basal (AID 1165); settings: higher = more signal;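 note: viability of MM1S multiple myeloma cells under basal unstimulated conditions; test concentration not given here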
[15] = basal RPMI8226 viability, no added stimulus, profiling panel, cell-based, calcein-AM fluorescence, 48 h, PK04 Diversity Set (AID 1166); settings: RPMI8226 myeloma viability, higher = more signal;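 note: cells grown under basal conditions without added stimulus; test concentration not given here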
[16] = basal HepG2 mitochondrial membrane potential changes, profiling panel, cell-based, JC-1 fluorescence, 24 h, 100 nL compound (AID 1167); settings: higher = more signal; note: test concentration not given here
[17] = basal 3T3-L1 adipocyte mitochondrial potential changes, profiling panel, cell-based, JC-1 fluorescence, 3T3-L1 adipocytes, 24 h, 100 nL compound (AID 1168); settings: JC-1 mitochondrial fluorescence, higher = more signal, called active from +8 up or from −8 down; note: test concentration not given here
[18] = basal RPMI8226 mitochondrial membrane potential changes, profiling panel, cell-based, JC-1 fluorescence, 24 h, 100 nL compound (AID 1169); settings: RPMI8226 myeloma, JC-1 mitochondrial potential fluorescence, higher = more signal; note: test concentration not given here
[19] = basal MM1S mitochondrial membrane potential changes, profiling panel, cell-based, JC-1 fluorescence, 24 h, 100 nL compound (AID 1170); settings: higher = more signal; note: test concentration not given here
[20] = A549 lung cancer cell viability effects, profiling panel, resazurin fluorescence, 24 h, PK04 Diversity Set (AID 1171); settings: higher = more signal, called active from +8 up or from −8 down; note: test concentration not given here

NADPH oxidase 2 (Homo sapiens), sequence (P04839 whole entry, looked up): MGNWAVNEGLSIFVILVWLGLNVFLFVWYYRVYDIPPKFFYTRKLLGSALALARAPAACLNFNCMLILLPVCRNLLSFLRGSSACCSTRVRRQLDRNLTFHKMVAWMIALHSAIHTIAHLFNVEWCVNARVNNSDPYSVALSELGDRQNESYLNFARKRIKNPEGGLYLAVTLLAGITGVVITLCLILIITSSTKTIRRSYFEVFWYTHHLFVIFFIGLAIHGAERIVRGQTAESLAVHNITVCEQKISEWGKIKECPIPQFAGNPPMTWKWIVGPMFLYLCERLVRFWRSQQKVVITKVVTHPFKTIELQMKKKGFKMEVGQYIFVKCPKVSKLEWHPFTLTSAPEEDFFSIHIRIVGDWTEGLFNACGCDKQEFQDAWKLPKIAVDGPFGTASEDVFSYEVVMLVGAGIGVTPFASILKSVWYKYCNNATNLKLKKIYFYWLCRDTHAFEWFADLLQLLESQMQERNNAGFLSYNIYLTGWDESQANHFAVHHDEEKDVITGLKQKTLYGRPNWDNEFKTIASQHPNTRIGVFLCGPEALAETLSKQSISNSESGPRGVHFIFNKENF
NADPH oxidase 5 (Homo sapiens), sequence (Q96PH1 whole entry, looked up): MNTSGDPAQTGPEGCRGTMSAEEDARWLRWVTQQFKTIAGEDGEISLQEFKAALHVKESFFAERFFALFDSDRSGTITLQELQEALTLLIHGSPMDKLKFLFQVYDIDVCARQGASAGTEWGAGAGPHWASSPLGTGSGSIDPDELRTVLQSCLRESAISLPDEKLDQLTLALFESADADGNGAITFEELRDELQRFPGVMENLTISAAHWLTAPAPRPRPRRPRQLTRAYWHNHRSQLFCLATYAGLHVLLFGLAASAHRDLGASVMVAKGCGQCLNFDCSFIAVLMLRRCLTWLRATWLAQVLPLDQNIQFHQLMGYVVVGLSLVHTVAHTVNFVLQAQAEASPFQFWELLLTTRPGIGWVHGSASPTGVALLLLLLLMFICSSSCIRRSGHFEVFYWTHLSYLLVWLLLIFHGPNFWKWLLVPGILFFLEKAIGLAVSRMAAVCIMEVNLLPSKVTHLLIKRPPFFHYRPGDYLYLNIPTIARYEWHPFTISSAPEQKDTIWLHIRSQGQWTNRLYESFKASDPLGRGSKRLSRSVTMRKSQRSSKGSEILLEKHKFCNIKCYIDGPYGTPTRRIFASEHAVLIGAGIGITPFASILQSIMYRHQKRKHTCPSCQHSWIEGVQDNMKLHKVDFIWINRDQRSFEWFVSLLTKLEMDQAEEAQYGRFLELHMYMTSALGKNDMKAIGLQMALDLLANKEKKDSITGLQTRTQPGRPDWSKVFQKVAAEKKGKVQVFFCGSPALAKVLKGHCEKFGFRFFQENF
NADPH oxidase 4 (Homo sapiens), sequence (Q9NPH5 whole entry, looked up): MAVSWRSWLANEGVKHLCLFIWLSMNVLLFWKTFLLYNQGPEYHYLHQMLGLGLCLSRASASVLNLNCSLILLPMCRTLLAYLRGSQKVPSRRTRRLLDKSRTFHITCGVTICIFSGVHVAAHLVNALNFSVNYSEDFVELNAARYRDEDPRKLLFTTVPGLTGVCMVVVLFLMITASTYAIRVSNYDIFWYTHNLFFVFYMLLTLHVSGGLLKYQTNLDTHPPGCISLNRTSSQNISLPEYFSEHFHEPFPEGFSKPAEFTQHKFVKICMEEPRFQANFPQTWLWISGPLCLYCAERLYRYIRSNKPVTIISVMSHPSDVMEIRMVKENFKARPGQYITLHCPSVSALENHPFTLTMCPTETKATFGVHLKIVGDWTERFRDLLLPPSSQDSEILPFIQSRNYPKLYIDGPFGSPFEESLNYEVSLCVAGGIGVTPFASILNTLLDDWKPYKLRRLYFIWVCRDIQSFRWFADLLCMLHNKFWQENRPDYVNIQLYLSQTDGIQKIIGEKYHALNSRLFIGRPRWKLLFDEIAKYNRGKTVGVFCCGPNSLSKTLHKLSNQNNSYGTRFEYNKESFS

SMILES	z-score [1]	composite z-score [2]	z-score [3]	z-score [4]	z-score [5]	z-score [6]	z-score [7]	z-score [8]	z-score [9]	z-score [10]	z-score [11]	z-score [12]	z-score [13]	z-score [14]	z-score [15]	z-score [16]	z-score [17]	z-score [18]	z-score [19]	z-score [20]
C=CCOC(=O)[C@H]1[C@@H]2C(=O)O[C@@H](c3ccccc3)[C@@H](c3ccccc3)N2[C@@H](c2ccc(OCCOC(=O)[C@H]3C[C@H]4C(=O)N[C@@H](Cc5ccccc5)C(=O)N4[C@H]3c3cccc(OCCO)c3)cc2)[C@]12C(=O)Nc1ccc(I)cc12	-0.386 (inactive)	1.29	0.977 (inactive)	0.856 (inactive)	-0.874 (inactive)	0.84 (inactive)	-0.28	2.07 (inactive)	1.35 (inactive)	1.52	-0.894	-0.532	0.933	-0.234	-0.766	-1.54	-0.346 (inactive)	-0.713	-1.41	-0.461 (inactive)
O=C1C[C@@](C(=O)NCC(F)(F)F)(c2ccc([N+](=O)[O-])cc2)[C@@H](c2ccc(CO)cc2)N1C1CCCCC1	-0.0786 (inactive)	0.517	1.18 (inactive)	-0.105 (inactive)	1.29 (inactive)	-0.0879 (inactive)	-0.429	0.166 (inactive)	0.24 (inactive)	0.104	-0.113	-1.03	0.268	-1.34	0.258	0.0995	-1.12 (inactive)	0.685	0.0421	0.423 (inactive)
CCOC(=O)C1=CC[C@@H](c2ccccc2C(F)(F)F)N(S(=O)(=O)c2ccc(C)cc2)C1	-0.007 (inactive)	0.743	0.565 (inactive)	-0.555 (inactive)	-0.892 (inactive)	-1.92 (inactive)	0.39	0.17 (inactive)	-0.742 (inactive)	-0.836	-0.82	0.605	1.31	-0.925	-1.28	2.51	0.0742 (inactive)	-0.226	-0.435	-1.27 (inactive)
C[C@@H]1ON(c2ccc(C(=O)OC(C)(C)C)cc2)[C@H](c2ccc(Br)cc2)[C@H]1C(=O)N1C(=O)OC[C@H]1Cc1ccccc1	0.351 (inactive)	-0.0241	0.393 (inactive)	0.358 (inactive)	-0.65 (inactive)	0.428 (inactive)	0.479	-0.495 (inactive)	0.0298 (inactive)	0.191	0.136	0.393	0.889	-0.486	-0.403	0.401	-0.728 (inactive)	-1.1	0.24	1.23 (inactive)
COCCOC(=O)N1C(=O)[C@@]2(c3cc(C#CC4(O)CCCCCC4)ccc31)[C@H](C(N)=O)[C@H]1C(=O)O[C@H](c3ccccc3)[C@H](c3ccccc3)N1[C@@H]2c1ccc(O)cc1	-0.342 (inactive)	-0.0186	1.7 (inactive)	-0.269 (inactive)	2.21 (inactive)	-0.125 (inactive)	-0.0551	0.649 (inactive)	0.547 (inactive)	0.85	1.47	0.521	0.412	-2.88	-3.95	-0.0298	-0.62 (inactive)	-0.522	-1.25	0.394 (inactive)
C=C[C@@H](COC(C)=O)NS(=O)(=O)c1ccc(Br)cc1	0.032 (inactive)	-0.0464	-0.0045 (inactive)	-0.446 (inactive)	-0.123 (inactive)	0.0804 (inactive)	-0.0771	-0.34 (inactive)	-0.487 (inactive)	-0.833	0.0976	-0.342	1.04	-2.08	-1.74	-0.742	-0.195 (inactive)	-0.0875	-0.259	-1.82 (inactive)
C=CCOC(=O)[C@H]1[C@@H]2C(=O)O[C@@H](c3ccccc3)[C@@H](c3ccccc3)N2[C@@H](c2ccc(OCCOC(=O)[C@H]3C[C@H]4C(=O)N[C@@H](CCCC[N+](C)(C)C)C(=O)N4[C@H]3c3cccc(OCCO)c3)cc2)[C@]12C(=O)Nc1ccc(I)cc12	0.039 (inactive)	-0.17	3.12 (inactive)	2.53 (inactive)	1.58 (inactive)	1.68 (inactive)	0.4	0.822 (inactive)	0.0287 (inactive)	0.14	-0.319	-0.0546	1.67	0.596	0.532	-2	-0.124 (inactive)	-0.51	-1.31	0.134 (inactive)
CC(C)(C)OC(=O)CC[C@]1(C(=O)NCCN2CCOCC2)N=C(c2ccc(OCCCO)cc2)O[C@H]1c1ccccc1N=[N+]=[N-]	-0.105 (inactive)	0.591	31.3 (active)	29.2 (active)	2.64 (inactive)	6.62 (inactive)	-0.136	-2.46 (inactive)	1.62 (inactive)	-1.99	-0.877	0.303	0.309	-0.603	-0.711	1.27	1.21 (inactive)	-0.683	-0.961	-0.201 (inactive)
O=C1O[C@@H](c2ccccc2)[C@@H](c2ccccc2)N2[C@@H](c3ccccc3OCCO)[C@]3(C(=O)Nc4ccc(C#CCCO)cc43)[C@@H](C(=O)N3CCN(c4ncccn4)CC3)[C@H]12	0.255 (inactive)	0.0927	2.58 (inactive)	1.27 (inactive)	-1.09 (inactive)	0.418 (inactive)	-0.531	1.3 (inactive)	-0.686 (inactive)	0.272	0.246	0.986	-0.477	-0.315	-3.89	0.799	0.778 (inactive)	-1.33	0.431	1.13 (inactive)
